The values that follow come from the antibiotic and cytotoxicity screens of Wong et al. (2023).

Each structure is given as a SMILES string. Screen size: about 39,000 compounds; about 3,300 (8.5%) were called active. Only a selection was taken, and actives are over-represented in it overall.

This experiment relates to HepG2. The experiment in a line: cytotoxicity call (relative viability < 0.9). As to conditions: 10 µM.
For `C[C@@H]1CN([C@H](C)CO)C(=O)c2c(c3ccccc3n2C)-c2ccccc2CO[C@H]1CN(C)Cc1cccc(O)c1`, the cytotoxicity call was “inactive”.
Under `C[C@@H]1CCCCO[C@@H](CN(C)S(=O)(=O)c2ccccc2)[C@H](C)CN([C@H](C)CO)C(=O)c2cc(NC(=O)Nc3ccc(C(F)(F)F)cc3)ccc2O1` stands “inactive”; under `O=C(Nc1cccnc1)c1nc2ncccn2n1`, “inactive”.
As to `C[n+]1ccn(C[C@@]2(C)[C@H](C(=O)O)N3C(=O)C[C@H]3S2(=O)=O)n1`, the cytotoxicity call is “inactive”.
The same measure for `C[C@@H]1CCCCO[C@H](CN(C)C(=O)Nc2cccc3ccccc23)[C@@H](C)CN([C@@H](C)CO)C(=O)c2cc(NC(=O)c3ccncc3)ccc2O1`: “active”.
The same measure for `C[C@@H]1CCCCO[C@@H](CN(C)Cc2ccc3c(c2)OCO3)[C@@H](C)CN([C@@H](C)CO)C(=O)c2cc(NC(=O)C3CCCCC3)ccc2O1`: “inactive”; for `C[C@@H]1CCCCO[C@@H](CN(C)CC2CCCCC2)[C@@H](C)CN([C@H](C)CO)C(=O)c2cc(NS(=O)(=O)c3ccc(Cl)cc3)ccc2O1`: “inactive”; for `C[C@@H]1CCCCO[C@@H](CN(C)C(=O)C2CCCCC2)[C@H](C)CN([C@@H](C)CO)C(=O)c2cc(NS(=O)(=O)c3ccc(F)cc3)ccc2O1`: “inactive”.
Under `COc1ccccc1CN(C)C[C@@H]1OCc2ccccc2-c2c(n(C)c3ccccc23)C(=O)N([C@H](C)CO)C[C@H]1C` stands “inactive”; under `Cc1ccc(S(=O)(=O)N(C)C[C@H]2Oc3ccc(NC(=O)NC(C)C)cc3CC(=O)N([C@H](C)CO)C[C@@H]2C)cc1`, “inactive”; under `C[C@H]1CN([C@@H](C)CO)C(=O)Cc2cc(NC(=O)Cc3ccccc3)ccc2O[C@@H]1CN(C)Cc1ccc(Cl)c(Cl)c1`, “inactive”.
For the compound `C[C@@H]1CCCCO[C@H](CN(C)Cc2ccc(C(F)(F)F)cc2)[C@@H](C)CN([C@H](C)CO)C(=O)c2cc(NC(=O)Nc3ccccc3)ccc2O1`, the cytotoxicity call was “inactive”.
Under `CC1(C)C=C(C(=O)N2CCOCC2)C(C)(C)N1` stands “inactive”; under `Cc1ccc(S(=O)(=O)Nc2ccc3c(c2)C(=O)N([C@@H](C)CO)C[C@H](C)[C@@H](CN(C)C(=O)Nc2ccc(C(F)(F)F)cc2)OCCCC[C@@H](C)O3)cc1`, “active”.
For `CCCCCCCCCCCC(=O)OCN1C(=O)CCc2ccc(OCCCCN3CCN(c4cccc(Cl)c4Cl)CC3)cc21`, the cytotoxicity call is “inactive”.
Regarding `COC1CC(OC2C(C)=CCC3CC(CC4(CCC(C)C(C5CCCCC5)O4)O3)OC(=O)C3C=C(C)C(=NO)C4OCC(=CC=CC2C)C34O)OC(C)C1O` (configuration not stated), the cytotoxicity call was “active”.
The same measure for `C=CCOC(=O)[C@@H]1[C@H]2C(=O)O[C@H](c3ccccc3)[C@H](c3ccccc3)N2[C@H](c2ccc(OCCOC(=O)[C@@H]3C[C@@H]4C(=O)N[C@@H](CCCCNC(C)=O)C(=O)N4[C@@H]3c3ccc(O)cc3)cc2)[C@@]12C(=O)Nc1ccccc12`: “inactive”; for `CCn1nnnc1NCc1cccn1C`: “inactive”; for `C[C@@H]1CN([C@@H](C)CO)S(=O)(=O)c2ccc(-c3ccc(C(=O)N(C)C)cc3)cc2O[C@H]1CN(C)C(=O)C1CC1`: “inactive”.
Under `C[C@@H]1CN([C@H](C)CO)C(=O)c2cc(NC(=O)Nc3cccc4ccccc34)ccc2O[C@@H]1CN(C)CC1CCCCC1` stands “active”; under `Cc1ccc(S(=O)(=O)N(C)C[C@@H]2Oc3ccc(N(C)C)cc3CC(=O)N([C@@H](C)CO)C[C@H]2C)cc1`, “inactive”.
The same measure for `C[C@H]1CN([C@@H](C)CO)C(=O)c2cc(C#Cc3ccncc3)cnc2O[C@H]1CN(C)C(=O)c1ccccc1F`: “inactive”.
With `C[C@H](CO)N1C[C@H](C)[C@H](CN(C)Cc2ccc(Cl)c(Cl)c2)Oc2ccc(NS(=O)(=O)c3ccc(Cl)cc3)cc2CC1=O`, the cytotoxicity call is “active”.
Under `C[C@@H]1CCCCO[C@H](CN(C)C(=O)NC2CCCCC2)[C@@H](C)CN([C@@H](C)CO)C(=O)c2cc(NS(=O)(=O)c3ccccc3)ccc2O1` stands “inactive”; under `COc1ccc(S(=O)(=O)N(C)C[C@H]2Oc3ccc(NC(=O)NC(C)C)cc3CC(=O)N([C@@H](C)CO)C[C@H]2C)cc1`, “inactive”.
Under `O=C(OC[C@H]1O[C@@H](OC(=O)c2cc(O)c(O)c(O)c2)[C@H](OC(=O)c2cc(O)c(O)c(O)c2)[C@@H](OC(=O)c2cc(O)c(O)c(O)c2)[C@@H]1OC(=O)c1cc(O)c(O)c(O)c1)c1cc(O)c(O)c(O)c1` stands “active”; under `C[C@@H]1CN([C@H](C)CO)C(=O)c2cccc(NS(C)(=O)=O)c2O[C@@H]1CN(C)S(=O)(=O)c1cccs1`, “inactive”.
For the compound `CC(N)(Cc1ccc(O)c(O)c1)C(=O)O` (configuration not stated) [listing 1 of 2 here], the cytotoxicity call is “inactive”.
Under `C[C@@H]1CN([C@H](C)CO)C(=O)c2cccc(NS(=O)(=O)c3ccccc3)c2O[C@@H]1CN(C)S(=O)(=O)c1ccccc1` stands “inactive”; under `CCNc1nc(NCC)nc(C(=O)OCCO)n1`, “active”; under `C[C@@H]1O[C@@H](O[C@H]2[C@H](Oc3cc(O)c(C(=O)CCc4ccc(O)cc4)c(O)c3)O[C@H](CO)[C@@H](O)[C@@H]2O)[C@H](O)[C@H](O)[C@H]1O`, “inactive”.
`COc1ccc2c(c1)OCC(=Cc1ccc(OC)c(O)c1)C2=O`: the cytotoxicity call is “active”.
Turning to `COc1ccc(C#Cc2ccc3c(c2)O[C@H](CN(C)S(=O)(=O)c2ccccc2F)[C@H](C)CN([C@@H](C)CO)S3(=O)=O)cc1`, the cytotoxicity call is “inactive”.
Under `CO[C@@H]1CN(C)C(=O)c2ccc(NC(=O)c3ccccc3)cc2OC[C@H](C)N(C(=O)CN(C)C)C[C@@H]1C` stands “inactive”; under `C[C@H]1CCCCO[C@H](CN(C)C(=O)Nc2ccc(C(F)(F)F)cc2)[C@@H](C)CN([C@@H](C)CO)C(=O)c2cc(NS(=O)(=O)c3cn(C)cn3)ccc2O1`, “inactive”.
The same measure for `C[C@@H]1CN([C@H](C)CO)C(=O)c2cccc(NC(=O)Nc3ccc4c(c3)OCO4)c2O[C@@H]1CN(C)Cc1ccc(-c2ccccc2)cc1`: “inactive”; for `C[C@@H]1CN([C@@H](C)CO)C(=O)c2cc(NC(=O)Nc3cccc4ccccc34)ccc2O[C@@H](C)CCCCO[C@@H]1CN(C)S(=O)(=O)c1ccc(Cl)cc1`: “inactive”.
For `C[C@@H]1CN([C@@H](C)CO)C(=O)c2c(c3ccccc3n2C)-c2ccccc2CO[C@H]1CN(C)C(=O)c1ccc(F)cc1`, the cytotoxicity call is “inactive”.
Under `CNC(C)C1CCC(N)C(OC2C(N)CC(N)C(OC3OCC(C)(O)C(NC)C3O)C2O)O1.O=S(=O)(O)O` (configuration not stated) stands “active”; under `C[C@@H]1CN([C@H](C)CO)C(=O)c2cc(NS(C)(=O)=O)ccc2O[C@@H]1CN(C)C(=O)Nc1ccc2c(c1)OCO2`, “inactive”.
Under `CCc1nc2ccc(C(=O)Nc3cc(-c4ccccc4)ccc3OC)cn2c1N(C)C(=O)c1cccc(OC)c1` stands “inactive”.
As to `C[C@H](CO)N1C[C@H](C)[C@H](CN(C)S(=O)(=O)c2ccc(F)cc2)Oc2ccc(NS(C)(=O)=O)cc2C1=O`, the cytotoxicity call was “inactive”.
The same measure for `C[C@H]1CN([C@@H](C)CO)C(=O)c2cc(NC(=O)Nc3cccc4ccccc34)ccc2O[C@H]1CN(C)S(=O)(=O)c1cccs1`: “inactive”; for `CC(N)(Cc1ccc(O)c(O)c1)C(=O)O` (configuration not stated) [listing 2 of 2 here]: “active”.
Under `O=C(C[C@@H]1C[C@H]2c3cc(NC(=O)Nc4ccccc4F)ccc3O[C@H]2[C@@H](CO)O1)NCc1ccc(Oc2ccccc2)cc1` stands “inactive”; under `C[C@@H]1CN([C@@H](C)CO)C(=O)c2cc(C#CCc3ccccc3)cnc2O[C@H]1CN(C)CC1CCOCC1`, “inactive”.
Consider `COc1ccc(CN(C)C[C@@H]2Oc3c(NC(=O)CCCCCC(=O)Nc4ccccc4N)cccc3C(=O)N([C@@H](C)CO)C[C@H]2C)cc1`, for which the cytotoxicity call was “inactive”.
Under `C[C@@H]1CN([C@H](C)CO)S(=O)(=O)c2ccc(C#Cc3ccc(F)cc3)cc2O[C@@H]1CN(C)C(=O)CN(C)C` stands “inactive”; under `C[C@H]1CN([C@@H](C)CO)C(=O)c2cc(C#CC3(O)CCCC3)cnc2O[C@H]1CN(C)C(=O)Cc1ccncc1`, “inactive”; under `C[C@@H]1CCCCO[C@@H](CN(C)Cc2ccc(C(F)(F)F)cc2)[C@@H](C)CN([C@@H](C)CO)C(=O)c2cc(NS(=O)(=O)c3ccccc3)ccc2O1`, “active”.
Under `CCc1nc2ccc(C(=O)NCCCN3CCCC3=O)cn2c1N(CC)C(=O)NCCc1ccccc1` stands “inactive”; under `C[C@H]1CN([C@@H](C)CO)C(=O)Cc2cc(NC(=O)Nc3ccc(C(F)(F)F)cc3)ccc2O[C@H]1CN(C)Cc1ccc(C(=O)O)cc1`, “inactive”.
